Laboratory results: PubChem BioAssay (NCATS)
Results filed as inconclusive are left out. Activity calls are given as the source filed them. Calls follow the shape of the dose curve; as a rule, active = well fitted curve in the direction sought with a large enough effect; inconclusive = small, poorly fitted or top-dose-only effect, or another doubt; inactive = no such curve, though single readings can be large; an effect the other way counts as inactive or inconclusive.

Experiments:
[1] = qHTS of pediatric cancer cell lines to identify multiple opportunities for drug repurposing: Primary screen for NB-EBc1 cells (AID 1347095); also: potency is read from the fitted curve at half-maximal effect
Outline: (§1)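 ATP-based luminescence (CellTiter-Glo) quantifies viability after a 48-hour exposure. Compounds are dosed across 8 or 11 final concentrations; DMSO and 2.3 µM bortezomib serve as controls.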

[2] = qHTS of pediatric cancer cell lines to identify multiple opportunities for drug repurposing: Primary screen for Saos-2 cells (AID 1347097); also: nearly all actives have a fitted effect of over 40% in size; also: potency is read from the fitted curve at half-maximal effect
Outline: as §1

[3] = qHTS of pediatric cancer cell lines to identify multiple opportunities for drug repurposing: Primary screen for SK-N-SH cells (AID 1347098); also: nearly all actives have a fitted effect of over 65% in size; also: potency is read from the fitted curve at half-maximal effect
Outline: (§2)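 Cells (500-1,000/well) rested 5 h, then received compounds for 48 h; metabolically active cells were measured by CellTiter-Glo luminescence. Final concentrations spanned up to 46 µM (MIPE, 11-point) or 0.59 nM-46 µM (NPC, 8-point) in primary screens, 11-point in follow-ups.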

[4] = qHTS of pediatric cancer cell lines to identify multiple opportunities for drug repurposing: Primary screen for NB1643 cells (AID 1347099); also: nearly all actives have a fitted effect of over 50% in size; also: potency is read from the fitted curve at half-maximal effect
Outline: as §1

[5] = qHTS of pediatric cancer cell lines to identify multiple opportunities for drug repurposing: Primary screen for LAN-5 cells (AID 1347100); also: potency is read from the fitted curve at half-maximal effect
Outline: (§3)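 Viability after 48 h compound treatment at 37C, 500-1,000 cells/well, read as ATP luminescence with CellTiter-Glo. Primary screens used 11-point (MIPE, 0.78 nM-46 µM) or 8-point (NPC, 0.59 nM-46 µM) final concentrations; follow-up screens used 11-point dilutions.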

[6] = qHTS of pediatric cancer cell lines to identify multiple opportunities for drug repurposing: Primary screen for BT-12 cells (AID 1347101); also: nearly all actives have a fitted effect of over 25% in size; also: potency is read from the fitted curve at half-maximal effect
Outline: as §2

[7] = qHTS of pediatric cancer cell lines to identify multiple opportunities for drug repurposing: Primary screen for Rh18 cells (AID 1347102); also: nearly all actives have a fitted effect of over 65% in size; also: potency is read from the fitted curve at half-maximal effect
Outline: as §3

[8] = qHTS of pediatric cancer cell lines to identify multiple opportunities for drug repurposing: Primary screen for OHS-50 cells (AID 1347103); also: nearly all actives have a fitted effect of over 40% in size; also: potency is read from the fitted curve at half-maximal effect
Outline: as §2

[9] = qHTS of pediatric cancer cell lines to identify multiple opportunities for drug repurposing: Primary screen for RD cells (AID 1347104); also: nearly all actives have a fitted effect of over 55% in size; also: potency is read from the fitted curve at half-maximal effect
Outline: as §1

[10] = qHTS of pediatric cancer cell lines to identify multiple opportunities for drug repurposing: Primary screen for U-2 OS cells (AID 1347096); also: nearly all actives have a fitted effect of over 50% in size
Outline: as §3

Measured: Potency

Cc1cc(Nc2cc(N3CCN(C)CC3)nc(Sc3ccc(NC(=O)C4CC4)cc3)n2)n[nH]1
active: [1] 0.935 µM | [3] 21.5 µM | [4] 20.9 µM | [5] 0.105 µM | [6] 21.7 µM | [7] 16.6 µM | [8] 6.85 µM | [9] 18.7 µM
inactive: [2]

Cc1cc(CN2CCN(c3c(Br)cnc4nc(-c5ccc(N6CCN(C)CC6)cc5)[nH]c34)CC2)no1
inactive: [10]
active: [1] 2.35 µM | [3] 21.5 µM | [4] 16.6 µM | [5] 0.418 µM | [7] 20.9 µM | [8] 30.6 µM | [9] 26.4 µM

CN(C)CCCN=c1c2ccccc2n(C)c2[nH]c(=O)n(C)c(=O)c12
active: [1] 0.743 µM | [3] 4.29 µM | [4] 3.32 µM | [5] 2.09 µM | [6] 7.69 µM | [9] 13.2 µM
inactive: [10]

CC(C)Nc1cc(C(F)(F)F)cc2nc(NC(=O)c3cccnc3)nn12
not listed: [2] | [3] | [4]
inactive: all other assays above

CC(C)(O)CCc1ccc(OCc2cc(-c3cccc(OC(F)F)c3)c3ncccc3c2)cc1
active: [4] 18.7 µM
not listed: [2] | [3] | [8]
inactive: all other assays above

CC(C)(C)c1cc(NC(=O)Nc2ccc(-c3cn4c(n3)sc3cc(OCCN5CCOCC5)ccc34)cc2)no1
active: [1] 16.6 µM | [2] 18.7 µM
inactive: [3] | [4] | [5] | [6] | [7]

Nc1nccc(Oc2ccc(NC(=O)c3c[nH]cc(-c4ccc(F)cc4)c3=O)cc2F)c1Cl
inactive: [10]
active: [1] 1.05 µM | [3] 6.81 µM | [4] 14.8 µM | [5] 1.18 µM | [6] 13.7 µM | [7] 18.7 µM | [8] 7.69 µM | [9] 26.4 µM

Nc1ncnc2c1c(-c1cccc(OCc3ccccc3)c1)cn2C1CC(CN2CCCC2)C1 (stereo not drawn)
active: [1] 4.69 µM | [2] 0.743 µM | [3] 21.5 µM | [4] 4.18 µM | [5] 1.32 µM | [6] 27.3 µM | [7] 18.7 µM | [8] 0.432 µM | [9] 5.26 µM
